USP17 block = blocks human USP17 ubiquitin-rhodamine cleavage | inhibition, % at 50 µM | actives 6.5% (n = 47,000) | AID 1645855 | purified USP17, Ub-rhodamine cleavage fluorescence, 3 h
USP28 inh = blocks human USP28 ubiquitin-rhodamine cleavage. Q96RU2. purified USP28, Ub-rhodamine cleavage fluorescence, 30 min. inhibition, % at 25 µM. actives 3% (n = 47,000)
USP30 block = inhibitors of human USP30 deubiquitinase | Q70CQ3 | actives 5.3% (n = 47,000) | purified USP30, Ub-rhodamine cleavage fluorescence | inhibition, % at 25 µM | AID 1645860
Numbers without * were called inactive; i = inactive; nt = no result given. In the library only some 11% were active in any assay of this set; here they are far more common. No stated cut-off is given here; in the data, active means inhibition above about 30%; inactive means the rest.

SMILES | USP17 block | USP28 inh | USP30 block
CC1=C(Cn2c3cccc(=O)c-3nc3ccccc32)CCC(C)(C)C1 | 78* | 74* | 20
Cc1cc2occ(CC(=O)N3CCCCC3c3nnc(-c4cnccn4)o3)c2cc1C (configuration not stated) | 8 | 5 | 25
O=C(CCCC(=O)N(c1cccc(C(F)(F)F)c1)C(C(=O)NC1CCCC1)c1ccc(Cl)cc1)Nc1ccccn1 (configuration not stated) | 15 | 11 | 28
O=C(Nc1ccc2c(c1)OCCO2)NC1CCCCC1 | 2 | 31* | 0
C[C@H]1O[C@@H](c2ccc3c(c2O)C(=O)c2ccc(C[C@@](C)(O)CC(=O)O)c(O)c2C3=O)C[C@@H](O)[C@@H]1O | -163 | -183 | i
CC(=O)N1Cc2ccccc2CC2(CCN(Cc3ccccc3)CC2)C1 | -4 | 10 | 10
COc1ccc(NC(=O)CSc2ncnc3c2sc2nc(CC(C)C)c4c(c23)CCC4)cc1 | 8 | 21 | 21
CCOC(=O)N1CCC(NC(=O)C2CCCN(c3nc4ccccc4o3)C2)CC1 (configuration not stated) | 10 | 1 | 12
COc1cc(C(=O)OCc2ccc(O[C@@H]3O[C@H](CO)[C@@H](O)[C@H](O)[C@H]3O)cc2)ccc1O | 7 | -62 | -5
Cc1cc(=O)oc2cc(OC(=O)C3CCN(C(=O)c4ccc(Cl)cc4)CC3)ccc12 | 8 | 5 | 50*
O=C(Nc1ccc2c(c1)OCCO2)c1cc(CN2CCCC2)on1 | -8 | 63* | -24
NC(=O)c1ccc(NC(=O)CCCC2=NS(=O)(=O)c3ccccc3N2)cc1 | -12 | -12 | -23
COc1ccc(Cn2c3c(c(=O)[nH]c2=O)CN(C2CCCCC2)CN3)cc1 | 43* | 9 | 47*
Cc1ccc(CN2CC[C@@]3(O)CCCC[C@H]3C2c2ccc3c(c2)OCO3)cc1 (some centres not stated) | 12 | 8 | -14
Cc1cc(-c2cncc(C3CCCN(C(=O)C(C)(C)C)C3)n2)n[nH]1 (configuration not stated) | 1 | 3 | 0
O=C(NCc1ccncc1)c1ccc(Cn2cnc3ccccc3c2=O)o1 | -1 | 9 | -10
O=C(NCc1ccccc1F)c1nnn(-c2ccccc2Cl)c1-c1cccnc1 | -1 | 6 | 9
O=C(Nc1ccc2nc(NS(=O)(=O)c3ccccc3)sc2c1)C1CCCCC1 | 7 | 0 | 3
COc1ccccc1CNC(=O)CCC1CCCC1 | -12 | -7 | 2
Cc1cc(C)n2ncc(C(=O)NC(C)CCc3ccccc3)c2n1 (configuration not stated) | -1 | 7 | 8
CCc1c(Cl)c(O)c(Cl)c(O)c1C(=O)O[C@H]1C(C)O[C@@H](OC/C2=C\C=C\CC(O)/C(C)=C/C(CC)C(O[C@@H]3OC(C)(C)[C@H](O)C(OC(=O)C(C)C)[C@@H]3O)/C(C)=C/C(C)=C/CC(C(C)O)OC2=O)[C@@H](OC)C1O (some centres not stated) | 2 | 85* | 91*
C[C@@H](C(=O)NCCc1ccc(F)cc1)N1C(=O)N2CCc3c([nH]c4ccccc34)[C@@]2(C)C1=O | 17 | 22 | 18
O=C(Nc1ccc(N2CCOCC2)cc1)c1ccc(-c2ccc(N3CCCC3)nn2)cc1 | 51* | 7 | -20
O=C(CSc1nc2ccccc2n1S(=O)(=O)c1ccc(Br)cc1)Nc1ccc(Br)cc1F | 34* | 27 | 0
COc1cccc(-c2cn3ccn(-c4ccccc4)c(=O)c3n2)c1 | 28 | -23 | -24
SMILES | USP17 block | USP28 inh | USP30 block
Cc1nn2c(CNS(=O)(=O)Cc3ccccc3Cl)c(C)nc2s1 | -8 | 0 | -8
CN1c2ccccc2-c2ccccc2C12C=Cc1cc([N+](=O)[O-])ccc1O2 (configuration not stated) | -4 | 5 | -26
CCC(C(=O)Nc1ncc2c(n1)CC(c1ccc(F)cc1)CC2=O)c1ccccc1 (configuration not stated) | 20 | 32* | 34*
CCn1nc(-n2cnnc2)c(NC(=O)c2cccc(Cl)c2)c1C | 13 | 12 | 29
O=C(NCCC1=CCCCC1)c1cccc(Nc2nc3ccccc3n3cnnc23)c1 | 22 | 9 | -2
CC(=O)Nc1ccc(-n2cnc(C(=O)N3CCC(C)CC3)c2)nc1 | 2 | -8 | 3
O=C(COc1ccccc1)NCc1csc(-c2ccccc2)n1 | 44* | 11 | 31*
CC1Cc2cc(S(=O)(=O)N3CCCCCC3)ccc2N1C(=O)C1CC1 (configuration not stated) | -6 | 17 | -7
O=S(=O)(c1cccc(F)c1)N1C[C@@H]2c3nccn3-c3ccccc3[C@@H]2C1 | 1 | 6 | -2
CCn1cnc2ccc(C(=O)NC3CC3)cc2c1=O | 8 | 62* | 1
COc1ccccc1NC(=O)C1=C(C)Nc2nc3ccccc3n2C1c1ccncc1 (configuration not stated) | -1 | 1 | 5

Bioassay records (PubChem BioAssay)
